# Measured values from ChEMBL document CHEMBL3433997, “St. Jude Leishmania screening dataset” (2016).
# Columns and labels:
# Format in all cases: functional
# [1] = molecular target: Solute carrier family 2, facilitated glucose transporter member 1 (Homo sapiens) (UniProt P11166); assay: ST_JUDE_LEISH: Cytotoxicity at 2uM final concentration against transgenic Leishmania Mexicana promastigotes LmGLUT1 that are glucose transport deficient and complemented with the human glucose transporter GLUT1. Activity is measured by DNA content using SYBR green in vitro
# Sequence of Solute carrier family 2, facilitated glucose transporter member 1 (Homo sapiens) (P11166 whole entry): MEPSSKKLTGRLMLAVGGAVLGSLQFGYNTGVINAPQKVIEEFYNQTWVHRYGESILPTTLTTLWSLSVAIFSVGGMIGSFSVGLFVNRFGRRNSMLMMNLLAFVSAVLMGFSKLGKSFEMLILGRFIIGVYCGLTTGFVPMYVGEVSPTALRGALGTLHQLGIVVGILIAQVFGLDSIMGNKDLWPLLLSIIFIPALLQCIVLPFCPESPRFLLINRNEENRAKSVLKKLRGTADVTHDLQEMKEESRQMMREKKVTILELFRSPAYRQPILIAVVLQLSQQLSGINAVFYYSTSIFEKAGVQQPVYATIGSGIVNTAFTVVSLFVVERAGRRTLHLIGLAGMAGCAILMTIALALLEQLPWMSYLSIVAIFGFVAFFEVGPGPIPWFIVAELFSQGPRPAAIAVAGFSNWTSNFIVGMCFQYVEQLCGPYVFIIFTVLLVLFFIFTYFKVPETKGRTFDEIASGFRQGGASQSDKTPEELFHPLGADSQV
# [2] = molecular target: Hexose transporter 1 (Plasmodium falciparum) (UniProt O97467); assay: ST_JUDE_LEISH: Cytotoxicity at 2uM final concentration against transgenic Leishmania Mexicana promastigotes LmPfHT that are glucose transport deficient and complemented with the Plasmodium falciparum hexose transporter. Activity is measured by DNA content using SYBR green in vitro
# [3] = molecular target: Glucose transporter (Leishmania mexicana) (UniProt O61059); assay: ST_JUDE_LEISH: Cytotoxicity at 2uM final concentration against transgenic Leishmania Mexicana promastigotes LmGT2 that are glucose transport deficient and complemented with the L. Mexicana glucose transporter 2. Activity is measured by DNA content using SYBR green in vitro
smiles,measurement,setting,value
c1ccc2[nH]c(-c3ccc(-c4ccc(CNC5CC5)cc4)s3)nc2c1,inhibition,[1],0.93%
same,inhibition,[2],0.48%
same,inhibition,[3],-2.14%
N=C(N)NC(=O)Nc1cc(Cl)c(Br)c(Cl)c1,inhibition,[1],3%
same,inhibition,[2],6.09%
same,inhibition,[3],2.88%
C=C(C)CSc1nc2c(c(=O)n1CCc1ccccc1)C1(CCCC1)Cc1ccccc1-2,inhibition,[1],5.95%
same,inhibition,[2],5.36%
same,inhibition,[3],5.02%
Cc1ccc(NC(=O)NC2CCN(c3ccnc4ccccc34)CC2)cc1,inhibition,[1],1.13%
same,inhibition,[2],1.21%
same,inhibition,[3],2.3%
CC(C)Oc1ccccc1-c1csc(C(=O)NCC2CCN(Cc3ccc(C(C)(C)C)cc3)C2)c1 (centres undefined),inhibition,[1],0.7%
same,inhibition,[2],1.62%
same,inhibition,[3],-2.96%
CC1(C)N=C(N)N=C(N)N1OCc1ccc2c(c1)OCO2,inhibition,[1],9.15%
same,inhibition,[2],6.63%
same,inhibition,[3],13.4%
O=C(/C=C/c1ccc(Cl)c(Cl)c1)NCCCCCCN1CCCN(C(=O)Nc2ccc(F)c(F)c2)CC1,inhibition,[1],0.72%
same,inhibition,[2],0.44%
same,inhibition,[3],2.39%
COc1ccc(CCNc2nc(SCc3ccccc3Cl)nc3ccccc23)cc1OC,inhibition,[1],1.6%
same,inhibition,[2],3.03%
same,inhibition,[3],1.42%
COC(=O)CCCCOc1c(OC)cc(Cc2cnc(N)nc2N)cc1OC,inhibition,[1],11.2%
same,inhibition,[2],7.13%
same,inhibition,[3],7.7%
Cc1cccc2nc(-c3ccc(-c4cccc(NC(=O)c5cccc(C(N)=O)c5)c4)cc3)[nH]c12,inhibition,[1],3.55%
same,inhibition,[2],3.07%
same,inhibition,[3],2.8%
NC(=O)C1CCN(Cc2ccc(-c3ccc(-c4nc5cc(F)ccc5[nH]4)cc3)cc2)CC1,inhibition,[1],12.7%
same,inhibition,[2],12.7%
same,inhibition,[3],10.8%
Cc1c(C)n(C2CCCC2)c2ncnc(OC3CCN(CC(=O)NCC4CC4)CC3)c12,inhibition,[1],7.05%
same,inhibition,[2],5.47%
same,inhibition,[3],2.01%
CCN(CC)CCn1c2ccccc2c2ccc(C(=O)Nc3ccc4sc(C)nc4c3)cc21,inhibition,[1],13.2%
same,inhibition,[2],11.9%
same,inhibition,[3],8.05%
